Compound activity: PubChem BioAssay, The Scripps Research Institute Molecular Screening Center
Only some compounds are listed: those with a hit (about 2.9% of all), similar ones and a draw of the others.
PAFAH2 FP inh – PAFAH2 enzyme inhibitors, primary screen, biochemical, fluorescence polarization, human. Platelet-activating factor acetylhydrolase 2, cytoplasmic (Homo sapiens), Q99487. 0.99% of 340,000 active. inhibition, % at 3.39 µM. AID 492956, 2010. recombinant PAFAH2, FP-rhodamine activity probe;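 active means inhibition above the mean over all tested compounds plus 3 SD, cut at about 30% in these data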;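 further: inhibitors block probe labeling of enzyme so polarization drops; 0% = enzyme with DMSO and 100% = wells lacking PAFAH2 protein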
pPAFAH FP inh – pPAFAH enzyme inhibitors, primary screen, biochemical, fluorescence polarization, human; Platelet-activating factor acetylhydrolase (Homo sapiens), Q13093; recombinant pPAFAH, FP-rhodamine probe fluorescence polarization; inhibition, % at 3.39 µM; 1.5% of 330,000 active; AID 463082, 2010;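 active means inhibition above the mean inhibition across the screen plus 3 SD, cut at about 25% in these data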;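 further: inhibitors block binding of the rhodamine activity-based probe so polarization drops; 0% = enzyme with DMSO and 100% = wells lacking pPAFAH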
Target sequence (Q13093 whole entry, looked up): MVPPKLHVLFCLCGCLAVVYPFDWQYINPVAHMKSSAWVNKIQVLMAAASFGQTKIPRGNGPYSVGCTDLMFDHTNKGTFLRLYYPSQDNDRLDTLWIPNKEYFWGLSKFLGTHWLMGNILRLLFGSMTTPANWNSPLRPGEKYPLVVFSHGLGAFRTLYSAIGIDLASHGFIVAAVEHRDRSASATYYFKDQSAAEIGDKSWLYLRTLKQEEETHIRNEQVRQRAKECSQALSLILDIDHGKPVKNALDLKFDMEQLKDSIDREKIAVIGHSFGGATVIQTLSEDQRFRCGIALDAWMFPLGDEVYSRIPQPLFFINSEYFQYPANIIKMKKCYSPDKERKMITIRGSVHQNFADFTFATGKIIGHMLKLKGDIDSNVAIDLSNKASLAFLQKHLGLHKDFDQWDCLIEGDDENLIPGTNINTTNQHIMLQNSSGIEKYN
LYPLA1 counter – LYPLA1 inhibitors, primary screen, counter-screen for PME1 inhibitor project, biochemical, fluorescence polarization, FP-Rh probe ABPP | Acyl-protein thioesterase 1 (Homo sapiens), O75608 | recombinant LYPLA1 | inhibition, % at 5.9 µM | 0.16% of 320,000 active | AID 2174, 2009;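 active means inhibition above the mean of all tested compounds plus 3 SD, set per campaign, cut at about 14% in these data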;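 further: inhibitors block serine hydrolase probe labeling of LYPLA1 so polarization falls; 0% = enzyme with DMSO and 100% = wells lacking LYPLA1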
PAFAH1B2 FP inh – PAFAH1B2 enzyme inhibitors, primary screen, biochemical, fluorescence polarization, human; Platelet-activating factor acetylhydrolase IB subunit alpha2 (Homo sapiens), P68402; recombinant PAFAH1B2, FP-rhodamine activity probe; inhibition, % at 3.39 µM; 1.2% of 340,000 active; AID 492953, 2010;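 active means inhibition above the mean of all tested compounds plus 3 SD, cut at about 24% in these data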;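 further: 0% = enzyme with DMSO and 100% = wells lacking PAFAH1B2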
Target sequence (P68402 whole entry, looked up): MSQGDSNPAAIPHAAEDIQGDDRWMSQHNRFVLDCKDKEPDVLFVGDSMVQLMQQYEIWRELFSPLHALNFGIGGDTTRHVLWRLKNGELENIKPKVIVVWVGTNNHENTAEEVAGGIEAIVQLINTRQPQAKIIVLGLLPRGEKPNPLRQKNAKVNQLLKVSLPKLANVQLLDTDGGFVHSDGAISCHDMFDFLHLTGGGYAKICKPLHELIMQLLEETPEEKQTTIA
PAFAH1B3 FP inh – PAFAH1B3 enzyme inhibitors, primary screen, biochemical, fluorescence polarization, human | Platelet-activating factor acetylhydrolase IB subunit alpha1 (Homo sapiens), Q15102 | inhibition, % at 3.39 µM | recombinant PAFAH1B3, FP-rhodamine probe | 0.28% of 340,000 active;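 active means inhibition above the screen-wide average of all tested compounds plus 3 SD, cut at about 25% in these data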;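 further: 0% = enzyme with DMSO only and 100% = wells lacking PAFAH1B3 protein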
LYPLA2 inh – LYPLA2 inhibitors, primary screen, counter-screen for PME1 inhibitor project, biochemical, fluorescence polarization, FP-Rh probe ABPP; recombinant LYPLA2; inhibition, % at 5.9 µM; 0.38% of 320,000 active; AID 2177, 2009;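 active means inhibition above the screen-wide mean plus 3 SD, limit set per campaign, cut at about 26% in these data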;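 further: 0% = LYPLA2 with DMSO and 100% = wells lacking LYPLA2 enzyme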
PAFAH2 FP conf – PAFAH2 enzyme inhibitors, confirmation, biochemical, fluorescence polarization, human. shares compounds with PAFAH2 FP inh. recombinant PAFAH2, FP-rhodamine activity probe. inhibition, % at 3.39 µM. 65% of 2,300 active. AID 493030, 2011;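 active means mean inhibition over three repeats above a set limit taken from the earlier primary screen, cut at about 30% in these data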;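 further: inhibitor blocks binding of rhodamine activity probe so polarization falls; 0% = enzyme with DMSO and 100% = wells lacking PAFAH2 protein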
Starred values were filed as active, the others as inactive.

Screening CCOc1ccc(S(=O)(=O)Nc2cccc(C(=O)N(C)CC(=O)Nc3ccc(OC)cc3)c2)cc1 returned PAFAH2 FP inh -3, PAFAH1B2 FP inh -1 and PAFAH1B3 FP inh 3.
For O=c1oc(-c2cccs2)nc2sc3c(c12)CCCC3 the results were PAFAH2 FP inh 42*, pPAFAH FP inh 6, LYPLA1 counter 0, PAFAH1B2 FP inh -1, PAFAH1B3 FP inh 11, LYPLA2 inh -2 and PAFAH2 FP conf 38*.
`O=C(c1cccc(Cl)c1)N1CCN(C(=O)c2ccccc2F)CC1` gave PAFAH2 FP inh -9, pPAFAH FP inh -1, LYPLA1 counter 1, PAFAH1B2 FP inh 3, PAFAH1B3 FP inh 2 and LYPLA2 inh 1.
`CC(=O)Oc1ccc2nc(/C=C/c3ccccc3)oc(=O)c2c1` gave PAFAH2 FP inh 76*, pPAFAH FP inh 0, LYPLA1 counter -2, PAFAH1B2 FP inh 2, PAFAH1B3 FP inh 5, LYPLA2 inh 4 and PAFAH2 FP conf 71*.
`CCCCn1nc(-c2ccccc2)c2nc3ccccc3nc21` gave pPAFAH FP inh 3, LYPLA1 counter 0 and LYPLA2 inh -1.
For O=C(NC(=S)Nc1nc(-c2ccccc2)cs1)c1cncc(Br)c1 the results were PAFAH2 FP inh -2, pPAFAH FP inh 2, LYPLA1 counter -4, PAFAH1B2 FP inh 4, PAFAH1B3 FP inh -1 and LYPLA2 inh -3.
`Cc1ccc(S(=O)(=O)NCCCCCC(=O)Nc2ccccc2C)cc1` gave PAFAH2 FP inh -7, pPAFAH FP inh 3, LYPLA1 counter 4, PAFAH1B2 FP inh 2, PAFAH1B3 FP inh -1 and LYPLA2 inh 24.
`O=c1oc(-c2ccccc2NS(=O)(=O)c2ccccc2)nc2ccccc12` gave PAFAH2 FP inh 77*, pPAFAH FP inh -6, LYPLA1 counter -3, PAFAH1B2 FP inh 5, PAFAH1B3 FP inh -1, LYPLA2 inh -1 and PAFAH2 FP conf 67*.
Screening COc1ccc(C(=O)O/N=C(\N)Cc2ccc(Cl)cc2)cc1OC returned PAFAH2 FP inh 74*, pPAFAH FP inh 3, LYPLA1 counter 0, PAFAH1B2 FP inh 4, PAFAH1B3 FP inh 3, LYPLA2 inh -4 and PAFAH2 FP conf 78*.
COc1ccc(C(=O)O/N=C(\N)Cc2ccc(Cl)c(Cl)c2)cc1OC was read as PAFAH2 FP inh 90*, pPAFAH FP inh 9, LYPLA1 counter -7, PAFAH1B2 FP inh -6, PAFAH1B3 FP inh -3, LYPLA2 inh -4 and PAFAH2 FP conf 82*.
For COc1ccc(OC)c(/C=C/C(=O)OCC(=O)Nc2cccc(C(C)=O)c2)c1 the results were PAFAH2 FP inh 68*, pPAFAH FP inh -2, LYPLA1 counter -6, PAFAH1B2 FP inh 0, PAFAH1B3 FP inh -8, LYPLA2 inh -8 and PAFAH2 FP conf 62*.
Screening O=C(OCC(=O)N1CCc2ccccc21)c1ccccc1 returned PAFAH2 FP inh 47*, pPAFAH FP inh 1, LYPLA1 counter 3, PAFAH1B2 FP inh 1, PAFAH1B3 FP inh 0, LYPLA2 inh 13 and PAFAH2 FP conf 38*.
For O=C(Nc1cc2c(cc1Cl)OCCCO2)c1ccco1 the results were PAFAH2 FP inh -2, pPAFAH FP inh -2, LYPLA1 counter 0, PAFAH1B2 FP inh -2, PAFAH1B3 FP inh 3 and LYPLA2 inh -1.
Screening O=C(CCC(=O)N1CCCC1)Nc1ccc(Cl)c(Cl)c1 returned PAFAH2 FP inh 54*, pPAFAH FP inh 23, LYPLA1 counter 0, PAFAH1B2 FP inh -6, PAFAH1B3 FP inh 3, LYPLA2 inh -2 and PAFAH2 FP conf 57*.
`Cc1cc(C)nc(NC(=O)CCN2C(=O)c3ccccc3S2(=O)=O)n1` gave PAFAH2 FP inh 7, pPAFAH FP inh 8, LYPLA1 counter 3, PAFAH1B2 FP inh -3, PAFAH1B3 FP inh 3 and LYPLA2 inh 6.
Screening O=C(NCCc1ccccc1)C1CC(=O)N(C2CCCCCC2)C1 (stereo unspecified) returned PAFAH2 FP inh 1, pPAFAH FP inh 0, LYPLA1 counter -1, PAFAH1B2 FP inh 0, PAFAH1B3 FP inh 3 and LYPLA2 inh -4.
COc1cc(-c2nnc(NC(=O)CS(=O)(=O)c3ccc(F)cc3)o2)cc(OC)c1OC was read as PAFAH2 FP inh 7, pPAFAH FP inh 8, LYPLA1 counter -3, PAFAH1B2 FP inh 10, PAFAH1B3 FP inh 2 and LYPLA2 inh 0.
O=C(COC(=O)c1ccc(CO)cc1)NCc1cccs1 was read as PAFAH2 FP inh 43*, pPAFAH FP inh -3, LYPLA1 counter -5, PAFAH1B2 FP inh 0, PAFAH1B3 FP inh 6, LYPLA2 inh -7 and PAFAH2 FP conf 35*.
`CCCCNC(=O)COC(=O)c1ccc(SC)cc1OC` gave PAFAH2 FP inh 46*, pPAFAH FP inh 12, LYPLA1 counter 0, PAFAH1B2 FP inh 4, PAFAH1B3 FP inh 7, LYPLA2 inh -7 and PAFAH2 FP conf 23.
Cc1cc(NC(=O)NC(=O)c2ccccc2NC(=O)CN(C)C)ccc1Oc1ncc(Br)cn1 was read as PAFAH2 FP inh 14, PAFAH1B2 FP inh 3 and PAFAH1B3 FP inh 7.
Screening COc1ccc(OC)c(/C=C/C(=O)Oc2ccc(C(C)=O)cc2)c1 returned PAFAH2 FP inh 18, pPAFAH FP inh 6, LYPLA1 counter 4, PAFAH1B2 FP inh 0, PAFAH1B3 FP inh 2 and LYPLA2 inh 4.
`COc1ccc(-c2cn(Cc3ccc([N+](=O)[O-])cc3)nn2)cc1` gave PAFAH2 FP inh -4, pPAFAH FP inh 4, LYPLA1 counter 3, PAFAH1B2 FP inh 1, PAFAH1B3 FP inh 5 and LYPLA2 inh 5.
Cc1ccc(NC(=O)COC(=O)c2ccc3c(c2)NC(=O)C2CCCN32)cc1 (stereo unspecified) was read as PAFAH2 FP inh 68*, pPAFAH FP inh 6, LYPLA1 counter -26, PAFAH1B2 FP inh -10, PAFAH1B3 FP inh -13, LYPLA2 inh -46 and PAFAH2 FP conf 76*.
Screening Cc1ccc(-c2csc(/C(C#N)=C(\O)CCl)n2)cc1 returned PAFAH2 FP inh 33*, PAFAH1B2 FP inh -4, PAFAH1B3 FP inh 0 and PAFAH2 FP conf 31*.
Screening COc1ccc(C(=O)OCC(=O)NC2CC2)cc1[N+](=O)[O-] returned PAFAH2 FP inh 31*, pPAFAH FP inh 11, LYPLA1 counter 1, PAFAH1B2 FP inh 5, PAFAH1B3 FP inh 12, LYPLA2 inh 3 and PAFAH2 FP conf 24.
